Screening results deposited in PubChem by National Center for Advancing Translational Sciences (NCATS).
Shown are actives, neighbours in structure and some others; about 18% of the full set was active somewhere.
DT40 TDP1 CPT: qHTS for Inhibitors of human tyrosyl-DNA phosphodiesterase 1 (TDP1): qHTS in cells in presence of CPT | AID 686979, 2013 | actives 12% (n = 420,000) | Potency, µM (doses to about 46.2 µM), for inactives: at the top dose activity change, negative = growth inhibition, usual class: inhibitors | chicken DT40 Tdp1-/-;hTDP1 cells + 20 nM CPT, ATP luminescence, 48 h; also: potency is read from the fitted curve at half-maximal effect; nearly all actives have a fitted effect of over 55% in size
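Chicken DT40 Tdp1-/- cells complemented with human TDP1, 400 cells/well, exposed to compounds plus 20 nM camptothecin for at least 48 h at 37 C; viability read as ATP content by CellTiter-Glo luminescence.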
CtBP-E1A inh: qHTS Assay for Inhibitors of the CtBP/E1A Interaction. CtBP / adenovirus E1A interaction (AlphaScreen). AlphaScreen GST-E1A/His-CtBP binding, 1536-well; stronger effect = lower value. activity change, % (no concentration beside the values). actives 0.49% (n = 340,000). AID 651724, 2012; in the data active = activity change below about -65%; inconclusive = mostly about -30% to -63%
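Homogeneous bead-based format: GST-tagged E1A captured on glutathione donor beads, His-tagged CtBP on nickel acceptor beads; compounds precede bead addition by 2 h at 37 °C.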
IL1B secr inh: qHTS for Inhibitors of Inflammasome Signaling: IL-1-beta AlphaLISA Primary Screen; THP-1 LPS/ATP IL-1B secretion, AlphaLISA, 16 h; stronger effect = lower value; activity change, % at 57.5 µM; actives 4.7% (n = 360,000); AID 743279, 2014; in the data active = activity change below about -50%; inconclusive = mostly about -30% to -49%
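Secreted IL-1B measured by AlphaLISA bead assay after 16 h compound exposure of THP-1 cells; compounds (final up to 57.5 uM) added 1 h before LPS (250 ng/mL) and ATP (1.25 mM) stimulation; lower signal means less secretion.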
TDP1 cell noCPT: qHTS for Inhibitors of human tyrosyl-DNA phosphodiesterase 1 (TDP1): qHTS in cells in absence of CPT; DT40 Tdp1-/- hTDP1 cells, no CPT, ATP luminescence, 48 h; actives 15% (n = 420,000); Potency, µM (titrated, usually from 46.2 µM), for the others: at the top dose activity change, negative = growth inhibition, actives largely listed as inhibitors; AID 686978, 2013; also: potency is read from the fitted curve at half-maximal effect; nearly all actives have a fitted effect of over 55% in size
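Readout: luminescence from CellTiter-Glo after 30 min in the dark at RT. Cells: DT40 Tdp1-/- with stable hTDP1, 400/well. Exposure: compounds alone, ≥48 hr, 37 °C.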
TDP1 inh: qHTS Assay for Inhibitors of Tyrosyl-DNA Phosphodiesterase (TDP1). Tyrosyl-DNA phosphodiesterase 1 (Homo sapiens), Q9NUW8. recombinant TDP1, AlphaScreen DNA substrate cleavage. Potency, µM (series often up to 130 µM), for the others: at the top dose activity change, negative = inhibition, most hits filed as inhibitors. actives 0.28% (n = 350,000). AID 485290, 2010; also: potency is read from the fitted curve at half-maximal effect; nearly all actives have a fitted effect of over 40% in size
Target sequence (Q9NUW8 whole entry, looked up): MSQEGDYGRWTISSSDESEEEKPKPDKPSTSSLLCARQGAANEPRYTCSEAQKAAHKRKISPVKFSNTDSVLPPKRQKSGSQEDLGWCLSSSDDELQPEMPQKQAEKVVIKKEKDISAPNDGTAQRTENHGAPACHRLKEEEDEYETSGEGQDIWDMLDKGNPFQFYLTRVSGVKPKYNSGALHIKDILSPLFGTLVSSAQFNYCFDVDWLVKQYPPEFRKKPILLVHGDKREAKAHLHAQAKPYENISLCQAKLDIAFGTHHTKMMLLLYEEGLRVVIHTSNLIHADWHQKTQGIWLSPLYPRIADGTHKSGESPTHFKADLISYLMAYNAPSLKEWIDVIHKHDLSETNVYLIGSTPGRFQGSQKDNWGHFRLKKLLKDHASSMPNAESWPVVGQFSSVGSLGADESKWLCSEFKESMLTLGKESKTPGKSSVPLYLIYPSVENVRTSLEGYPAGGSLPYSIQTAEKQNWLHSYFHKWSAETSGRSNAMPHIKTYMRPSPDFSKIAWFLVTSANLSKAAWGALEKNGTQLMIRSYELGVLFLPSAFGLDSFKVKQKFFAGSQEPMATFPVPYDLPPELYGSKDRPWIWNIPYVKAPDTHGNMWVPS
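Recombinant human Tdp1 (E. coli-expressed, 1 nM final) preincubated with compounds 15 min at room temperature, then 5'-biotin/3'-phosphotyrosine-FITC DNA substrate (15 nM final) added for 5 min. AlphaScreen beads (10 ug/ml final) added 10 min; cleavage lowers signal.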
Six1-Eya2 inh: qHTS Assay for Inhibitors of the Six1/Eya2 Interaction. Homeobox protein SIX1 (Homo sapiens) + Protein phosphatase EYA2 (Homo sapiens), …. AID 651725, 2012. activity change, % (no concentration beside the values). actives 0.56% (n = 360,000). AlphaScreen GST-Six1/His-Eya2 binding, biochemical; stronger effect = lower value; in the data active = activity change below about -65%; inconclusive = mostly about -30% to -63%
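AlphaScreen with GST-Six1 and His-Eya2 (5X mix: 250 nM and 500 nM), glutathione donor and nickel acceptor beads; buffer 50 mM Tris pH 8.0, 300 mM NaCl, 1 mM TCEP; 1 h at 37 C in the dark.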
Starred values were filed as active, the others as inactive; ? = inconclusive; nt = not tested or not shown. Unless noted, calls follow the shape of the dose curve; as a rule, active = well fitted curve in the direction sought with a large enough effect; inconclusive = small, poorly fitted or top-dose-only effect, or another doubt; inactive = no such curve, though single readings can be large; an effect the other way counts as inactive or inconclusive. % is scaled to controls: 0 for no effect and ±100 for the full control effect.

SMILES	DT40 TDP1 CPT	CtBP-E1A inh	IL1B secr inh	TDP1 cell noCPT	TDP1 inh	Six1-Eya2 inh
CCOc1ccc(NC(=O)C2CCCN(c3nn4cc(-c5ccc(OC)cc5)nc4s3)C2)cc1 (configuration not stated)	?	nt	nt	10.3µM*	8.7%	nt
CCN(N=O)c1ccc(C=C2C=Cc3ccccc32)cc1	-5.1%	7.0	-65.7*	-26.2%	nt	?
COc1ccccc1CNc1ncnc2nc[nH]c12	?	1.8	8.4	?	7.9%	-19.2
COc1ccc(-n2nc(C(N)=O)nc2-c2ccccc2)cc1	12.6%	2.0	13.9	2.1%	nt	1.3
Cc1ccc(CC2CC(=O)N(c3nc4ccccc4s3)C2=O)cc1 (configuration not stated)	8.6%	nt	22.0	0.9%	9.6%	3.9
CC1CCC(NC(=O)CC(C)(C)Cc2nc3ccccc3c(=O)[nH]2)CC1 (configuration not stated)	16.4µM*	11.8	-56.0*	23.1µM*	-7.8%	-0.3
Cc1nn(C)c(C)c1C1C(C#N)=C(N)OC2=C1C(=O)CC(C)(C)C2 (configuration not stated)	9.6%	-7.0	-5.8	9.3%	5.1%	-2.6
O=S(=O)(c1cccc2nsnc12)N1CCN(Cc2ccccc2)CC1	-3.7%	-4.1	8.9	-22.3%	nt	-7.1
COc1ccc(CN(C)C(=O)CNC(=O)c2ccc3ccccc3c2)c(OC)c1	-25.4%	-6.4	-16.5	?	0.4%	-2.0
CCCCCc1cc(=O)oc2c(C(CCN3CCCC(C)C3)c3ccc(OC)cc3)c(OC)cc(OC)c12 (configuration not stated)	?	1.1	-54.0*	23.1µM*	nt	-10.0
COc1cccc(-c2cncnc2NCCc2cnc[nH]2)c1	2.59µM*	nt	nt	?	nt	nt
Cc1ccc2cccc(NC(=O)COc3cc(C)c(Cl)c(C)c3)c2n1	nt	nt	nt	nt	5.8%	nt
CCN(CC)CCCNC(=S)N(Cc1cccs1)Cc1cc2cc3c(cc2[nH]c1=O)OCCO3	-28.9%	0.4	0.0	?	7.6%	-2.4
CCN(CC(=O)Nc1ccc2c(c1)OCCO2)CC(=O)Nc1ccc(C)c([N+](=O)[O-])c1	?	-23.4	-0.1	?	6.0%	-21.0
O=C(CSc1cccc2cccnc12)N1CCCC1	4.11µM*	-91.4*	-115.9*	5.17µM*	7.8%	-93.3*
Cc1ccc(S(=O)(=O)Nc2cccc(-c3ccc(N4CCCCCC4)nn3)c2)cc1C	?	nt	-3.2	23.1µM*	2.1%	-9.0
Cn1c(=O)c2c(-c3ccccc3)n(-c3cc(C(=O)O)ccc3O)cc2n(C)c1=O	-14.8%	0.1	7.5	4.8%	nt	-0.8
COCCSc1nnc(NC(=O)Cc2cccs2)s1	-1.8%	10.1	12.5	?	3.3%	-2.0
O=C(/C=C/c1ccc(Cl)cc1)N1CCN(Cc2ccccc2)CC1	-14.2%	-9.1	-75.3*	?	nt	-22.5
